# Targets with a hit are over-represented here; the source holds about 8,800 in all. About 0.5% of all pairs of compound and target were hits. Values without a mark were called inactive.
# How the values were obtained:
# Assay in all cases: log2 fold change, soluble protein after heating vs DMSO (PISA); higher = thermal stabilisation; K562 lysate, 10 uM; active = over 0.2 and 3.5 SD of the protein, either way, in both replicates (recomputed)
# [1] = compound: CN1CC[C@H](c2c(O)cc(O)c3c(=O)cc(-c4ccccc4Cl)oc23)[C@H](O)C1 [alvocidib]
# Outline: (§1)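 Values give the log-two fold change in thermal stability against solvent controls, from duplicates. Crude K562 extract at 1 mg/mL protein, made by dounce homogenisation in PBS pH 7.4 with 1 mM MgCl2, was treated with 10 μM compound for 30 min. After 3 min heating across 48°C-58°C, aliquots were pooled, adjusted to 0.5% NP-40 at 4°C and centrifuged at 21,000xg for 90 min. The supernatant was measured by TMTpro 16plex LC-MS/MS with channel sums equalised.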
# [2] = compound: CN1CCc2c(c3ccccc3n2Cc2ccc(C(=O)NO)cc2)C1 [Tubastatin A]
# Outline: as §1
# [3] = compound: CNC(=O)C1=CC=CC=C1NC2=NC(=NC=C2Cl)NC3=C(C=C(C=C3)N4CCOCC4)OC
# Outline: as §1
# [4] = compound: CNC(=O)c1ccc(Nc2ncc(C(F)(F)F)c(NCc3nccnc3N(C)S(C)(=O)=O)n2)cc1 [defactinib]
# Outline: as §1
# [5] = compound: CNc1nc(-c2ccc3c(N)n[nH]c3c2)cc(N2C[C@@H](C(=O)NC3CCCCC3)CC[C@H]2C)n1
# Outline: as §1
# [6] = compound: COC(=O)N[C@@H](C)CNc1nccc(-c2cn(C(C)C)nc2-c2cc(Cl)cc(NS(C)(=O)=O)c2F)n1 [encorafenib]
# Outline: as §1
# [7] = compound: COC(=O)[C@H](CCSC)NC(=O)C1=C(C=C(C=C1)NC[C@H](CS)N)C2=CC=CC=C2
# Outline: as §1
# [8] = compound: COc1cc(Nc2ncc3c(n2)-c2ccc(Cl)cc2C(c2c(F)cccc2OC)=NC3)ccc1C(=O)O [alisertib]
# Outline: as §1
# [9] = compound: COc1cc2nc(-c3cc(F)ccc3O)nc(N[C@@H]3CNC[C@H]3C(C)(C)O)c2cc1OC
# Outline: as §1
# [10] = compound: COc1cc2ncnc(Nc3ccc(F)c(Cl)c3)c2cc1OCCCN1CCOCC1 [gefitinib]
# Outline: as §1
# [11] = compound: CS(=O)(=O)CCNCc1ccc(-c2ccc3ncnc(Nc4ccc(OCc5cccc(F)c5)c(Cl)c4)c3c2)o1 [lapatinib]
# Outline: as §1
# [12] = compound: CS(=O)(=O)N1CCN(Cc2cc3nc(-c4cccc5[nH]ncc45)nc(N4CCOCC4)c3s2)CC1 [pictilisib]
# Outline: as §1
# [13] = compound: C[C@@H](Oc1cc(-c2cnn(C3CCNCC3)c2)cnc1N)c1c(Cl)ccc(F)c1Cl [crizotinib]
# Outline: as §1
# [14] = compound: C[C@H](C1=CC=C(C=C1)C(=O)NC2=C3C=CNC3=NC=C2)N
# Outline: as §1
# [15] = compound: C[C@H](Nc1ncnc2nc[nH]c12)c1cc2cccc(Cl)c2c(=O)n1-c1ccccc1 [duvelisib]
# Outline: as §1
# [16] = compound: Cc1cc(Nc2cc(CN3CCOCC3)c3nc(C)c(Cc4ccc(Cl)cc4F)n3n2)n[nH]1 [gandotinib]
# Outline: as §1
# [17] = compound: Cc1cc(Nc2cc(N3CCN(C)CC3)nc(Sc3ccc(NC(=O)C4CC4)cc3)n2)n[nH]1 [tozasertib]
# Outline: as §1
# [18] = compound: Cc1ccc(-n2nc(C(C)(C)C)cc2NC(=O)Nc2ccc(OCCN3CCOCC3)c3ccccc23)cc1 [doramapimod]
# Outline: as §1
# [19] = compound: Cc1ccc(NC(=O)c2ccc(CN3CC[C@H](N(C)C)C3)c(C(F)(F)F)c2)cc1Nc1nccc(-c2cncnc2)n1 [bafetinib]
# Outline: as §1
# [20] = compound: Cc1cccc(CC(=O)N2CCc3c2ccc(-c2cn(C)c4ncnc(N)c24)c3F)n1
# Outline: as §1
# Sequence of UniProt Q9UHQ1 (Q9UHQ1 whole entry, looked up): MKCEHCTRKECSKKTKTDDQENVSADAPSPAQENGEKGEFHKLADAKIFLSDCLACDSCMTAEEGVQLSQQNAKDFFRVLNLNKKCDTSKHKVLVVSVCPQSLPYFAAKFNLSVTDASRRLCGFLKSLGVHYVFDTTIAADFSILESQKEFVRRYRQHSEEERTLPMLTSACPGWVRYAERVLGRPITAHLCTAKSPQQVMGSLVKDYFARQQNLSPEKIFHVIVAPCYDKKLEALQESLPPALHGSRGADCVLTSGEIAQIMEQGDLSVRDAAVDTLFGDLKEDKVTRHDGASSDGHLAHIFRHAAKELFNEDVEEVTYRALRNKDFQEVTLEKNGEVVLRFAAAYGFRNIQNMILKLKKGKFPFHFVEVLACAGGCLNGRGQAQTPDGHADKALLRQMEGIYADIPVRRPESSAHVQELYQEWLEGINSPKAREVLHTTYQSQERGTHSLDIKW
# Sequence of UniProt Q8NCF5 (Q8NCF5 whole entry, looked up): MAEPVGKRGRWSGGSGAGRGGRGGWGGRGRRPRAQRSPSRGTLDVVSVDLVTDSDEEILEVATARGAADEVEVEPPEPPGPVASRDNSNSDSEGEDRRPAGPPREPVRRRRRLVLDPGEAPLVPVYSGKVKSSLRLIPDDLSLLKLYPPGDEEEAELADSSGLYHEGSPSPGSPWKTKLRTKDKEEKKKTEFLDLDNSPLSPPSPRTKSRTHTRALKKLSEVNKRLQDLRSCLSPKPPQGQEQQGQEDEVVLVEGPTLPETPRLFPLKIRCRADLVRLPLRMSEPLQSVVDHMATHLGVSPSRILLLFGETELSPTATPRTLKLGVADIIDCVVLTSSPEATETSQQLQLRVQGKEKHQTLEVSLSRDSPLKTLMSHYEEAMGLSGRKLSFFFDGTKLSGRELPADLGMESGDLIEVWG
# Sequence of UniProt Q15021 (Q15021 whole entry, looked up): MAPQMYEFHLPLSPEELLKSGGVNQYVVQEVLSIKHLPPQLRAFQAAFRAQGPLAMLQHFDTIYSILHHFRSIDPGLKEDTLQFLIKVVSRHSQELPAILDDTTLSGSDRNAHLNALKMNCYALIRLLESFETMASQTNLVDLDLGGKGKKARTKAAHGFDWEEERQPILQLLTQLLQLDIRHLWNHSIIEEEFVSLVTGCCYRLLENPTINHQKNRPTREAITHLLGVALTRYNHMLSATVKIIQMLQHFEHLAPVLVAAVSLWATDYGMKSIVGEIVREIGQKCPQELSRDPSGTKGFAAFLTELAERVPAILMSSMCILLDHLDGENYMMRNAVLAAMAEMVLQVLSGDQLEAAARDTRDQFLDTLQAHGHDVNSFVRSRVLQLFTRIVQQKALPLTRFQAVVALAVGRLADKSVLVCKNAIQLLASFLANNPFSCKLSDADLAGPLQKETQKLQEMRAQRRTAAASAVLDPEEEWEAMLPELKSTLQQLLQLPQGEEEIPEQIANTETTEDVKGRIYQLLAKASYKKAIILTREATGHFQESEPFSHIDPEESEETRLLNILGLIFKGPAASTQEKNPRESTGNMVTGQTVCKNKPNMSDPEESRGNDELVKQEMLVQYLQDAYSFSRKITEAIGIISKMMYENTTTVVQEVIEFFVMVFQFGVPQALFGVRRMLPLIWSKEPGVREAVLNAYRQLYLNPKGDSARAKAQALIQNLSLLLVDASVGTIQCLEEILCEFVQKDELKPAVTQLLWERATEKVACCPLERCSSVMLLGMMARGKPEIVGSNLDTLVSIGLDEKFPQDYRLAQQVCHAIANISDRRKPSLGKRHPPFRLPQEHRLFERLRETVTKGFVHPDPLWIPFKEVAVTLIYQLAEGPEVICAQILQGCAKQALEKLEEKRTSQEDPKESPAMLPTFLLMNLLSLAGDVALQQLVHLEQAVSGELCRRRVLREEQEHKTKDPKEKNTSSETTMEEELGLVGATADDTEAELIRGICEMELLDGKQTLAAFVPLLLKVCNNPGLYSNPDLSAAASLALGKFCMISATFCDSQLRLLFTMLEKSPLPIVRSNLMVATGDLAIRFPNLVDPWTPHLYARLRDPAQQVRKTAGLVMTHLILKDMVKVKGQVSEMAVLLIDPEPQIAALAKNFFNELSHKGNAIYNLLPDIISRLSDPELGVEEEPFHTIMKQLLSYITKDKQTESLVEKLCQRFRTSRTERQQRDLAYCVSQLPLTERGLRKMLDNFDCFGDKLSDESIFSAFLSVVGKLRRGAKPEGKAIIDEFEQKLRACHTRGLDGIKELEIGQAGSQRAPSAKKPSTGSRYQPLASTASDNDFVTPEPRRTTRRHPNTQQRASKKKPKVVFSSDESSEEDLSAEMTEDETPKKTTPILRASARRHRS
# Sequence of UniProt O94776 (O94776 whole entry, looked up): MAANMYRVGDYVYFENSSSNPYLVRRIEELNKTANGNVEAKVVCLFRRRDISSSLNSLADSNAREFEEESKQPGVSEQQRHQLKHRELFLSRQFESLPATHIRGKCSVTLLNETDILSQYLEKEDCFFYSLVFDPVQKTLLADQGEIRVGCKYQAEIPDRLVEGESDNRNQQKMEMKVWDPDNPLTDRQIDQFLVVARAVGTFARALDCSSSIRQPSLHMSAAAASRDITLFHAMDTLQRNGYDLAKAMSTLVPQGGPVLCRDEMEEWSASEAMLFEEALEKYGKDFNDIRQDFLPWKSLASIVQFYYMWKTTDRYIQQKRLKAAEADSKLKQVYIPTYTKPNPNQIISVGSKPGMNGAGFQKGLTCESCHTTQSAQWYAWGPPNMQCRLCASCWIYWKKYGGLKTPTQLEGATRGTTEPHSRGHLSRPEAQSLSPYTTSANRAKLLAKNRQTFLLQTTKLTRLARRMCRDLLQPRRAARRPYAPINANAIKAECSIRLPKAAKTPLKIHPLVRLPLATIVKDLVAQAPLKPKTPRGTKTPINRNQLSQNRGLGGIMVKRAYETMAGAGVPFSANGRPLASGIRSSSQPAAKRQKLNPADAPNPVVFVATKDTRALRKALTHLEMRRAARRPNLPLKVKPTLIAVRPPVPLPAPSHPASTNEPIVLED
# Sequence of UniProt Q86XI2 (Q86XI2 whole entry, looked up): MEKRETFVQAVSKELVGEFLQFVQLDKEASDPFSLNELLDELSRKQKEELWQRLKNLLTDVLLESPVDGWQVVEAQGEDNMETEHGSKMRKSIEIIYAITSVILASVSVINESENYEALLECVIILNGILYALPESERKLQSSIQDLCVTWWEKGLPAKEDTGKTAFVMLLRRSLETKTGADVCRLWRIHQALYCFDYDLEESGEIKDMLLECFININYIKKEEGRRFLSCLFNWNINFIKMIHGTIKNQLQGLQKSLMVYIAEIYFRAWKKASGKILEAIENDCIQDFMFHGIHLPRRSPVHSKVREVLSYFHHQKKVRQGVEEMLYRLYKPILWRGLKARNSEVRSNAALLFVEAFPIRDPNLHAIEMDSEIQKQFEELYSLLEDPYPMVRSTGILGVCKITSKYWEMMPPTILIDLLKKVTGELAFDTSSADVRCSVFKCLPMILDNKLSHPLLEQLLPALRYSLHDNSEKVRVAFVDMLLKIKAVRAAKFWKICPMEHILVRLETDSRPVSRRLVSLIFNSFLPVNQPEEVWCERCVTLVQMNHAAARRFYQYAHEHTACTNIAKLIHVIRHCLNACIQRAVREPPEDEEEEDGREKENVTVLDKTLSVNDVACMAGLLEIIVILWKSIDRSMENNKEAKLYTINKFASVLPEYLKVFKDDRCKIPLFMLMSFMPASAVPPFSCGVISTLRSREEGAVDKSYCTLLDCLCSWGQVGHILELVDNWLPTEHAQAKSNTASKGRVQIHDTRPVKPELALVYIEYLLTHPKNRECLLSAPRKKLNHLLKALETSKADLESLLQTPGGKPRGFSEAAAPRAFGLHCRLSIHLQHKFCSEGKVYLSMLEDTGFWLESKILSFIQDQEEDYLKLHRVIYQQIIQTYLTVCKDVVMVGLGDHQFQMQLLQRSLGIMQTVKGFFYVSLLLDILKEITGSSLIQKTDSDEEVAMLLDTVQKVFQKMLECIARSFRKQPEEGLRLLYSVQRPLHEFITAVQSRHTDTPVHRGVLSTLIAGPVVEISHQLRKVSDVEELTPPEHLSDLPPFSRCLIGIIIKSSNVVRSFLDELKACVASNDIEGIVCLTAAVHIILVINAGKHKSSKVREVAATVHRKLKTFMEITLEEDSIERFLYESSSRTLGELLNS
Target,log2 fold change [1],log2 fold change [2],log2 fold change [3],log2 fold change [4],log2 fold change [5],log2 fold change [6],log2 fold change [7],log2 fold change [8],log2 fold change [9],log2 fold change [10],log2 fold change [11],log2 fold change [12],log2 fold change [13],log2 fold change [14],log2 fold change [15],log2 fold change [16],log2 fold change [17],log2 fold change [18],log2 fold change [19],log2 fold change [20]
NFATC2IP (UniProt Q8NCF5),-0.015,0.002,0.052,0,0.002,0.003,-0.208 (active),-0.009,-0.001,0.023,0.002,-0.091,0.027,0.059,-0.067,0.039,-0.035,0.001,-0.169,-0.018
MYOM1 (UniProt P52179),0.039,-0.033,-0.092,0.194,0.139,0.065,-0.011,0.215,-0.06,0.026,0.099,0.009,0.054,-0.082,-0.02,0.065,-0.137,-0.436,-0.252,0.05
NARF (UniProt Q9UHQ1),0.001,0.011,0.031,-0.015,-0.014,0.047,0.003,-0.021,-0.019,-0.007,-0.027,0.01,0.032,0.001,0.029,0.008,0.02,0.012,-0.008,-0.04
NCAPD2 (UniProt Q15021),0.007,-0.119,0.013,0.002,-0.018,0.013,0.076,0.004,-0.005,-0.016,-0.033,0.001,-0.049,-0.003,0.014,-0.115,-0.006,0.011,-0.036,0.029
MTA2 (UniProt O94776),0.005,-0.049,-0.002,0.016,-0.01,0.009,0.134,0.012,-0.005,-0.02,-0.003,0.017,0,0.013,0,-0.033,-0.016,0.031,-0.009,0.021
MRPS18A isoform 2 (UniProt Q9NVS2),0.18,-0.047,-0.156,-0.024,0.106,0.029,-0.037,0.041,-0.017,0.008,0.005,-0.046,-0.02,0.262,-0.133,-0.164,0.043,-0.005,0,-0.226
NCAPG2 (UniProt Q86XI2),-0.014,-0.217,-0.008,0.023,0.04,0.002,-0.018,0.004,-0.01,0.038,-0.062,-0.006,-0.048,-0.108,-0.052,-0.011,0.023,0.062,-0.074,0.143
NCK1 (UniProt P16333),0,-0.097,0.023,-0.02,-0.008,0.008,-0.068,-0.003,-0.007,0.026,0.025,0,-0.024,0.065,0.014,-0.051,0.005,0.03,-0.033,-0.024

# — the supplement of paper PMC10849652
